Pol eta inh-1 = DNA polymerase eta (human) inhibition; AID 588591; Potency, µM (titrated, usually from 114 µM), inactives show at the top dose activity change, negative = inhibition, actives largely listed as inhibitors; recombinant Pol eta, fluorescent DNA replication assay; actives 1.2% (n = 390,000); Q9Y253; further: potency means the concentration at half of the fitted maximal effect; on the % scale 0 is the no-effect control and ±100 the full control effect
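Pol eta at 10 nM preincubated with compounds 15 min at room temperature; reaction started with fluorescent substrate (50 nM final) and read kinetically at 0 and 10 min.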
L3MBTL1 inh = blocks human L3MBTL1 | Potency, µM (highest dose often 57.1 µM), without a hit: at the highest dose activity, negative = inhibition, actives largely listed as inhibitors | AlphaScreen L3MBTL1–H3K9me1 peptide binding | Q9Y468 | actives 0.66% (n = 230,000) | AID 485360; further: potency means the concentration at half of the fitted maximal effect; on the % scale 0 is the no-effect control and ±100 the full control effect; nearly all actives have a fitted effect of over 60% in size
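L3MBTL1 50 nM + b-AHA-H3(1-15)K9me1 75 nM, 30 min RT; compound added, 30 min RT; streptavidin donor/Ni-chelate acceptor beads 10 ug/mL each final, 30 min RT dark; AlphaScreen read.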
Pol beta inh = DNA polymerase beta (human) inhibition | P06746 | Pol beta primer extension/strand displacement, fluorescence kinetic | Potency, µM (titrated, usually from 114 µM), inactives show at the top dose activity change, negative = inhibition, most hits filed as inhibitors | actives 1.3% (n = 340,000) | AID 485314; further: potency means the concentration at half of the fitted maximal effect; on the % scale 0 is the no-effect control and ±100 the full control effect
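Kinetic readout of DNA synthesis with strand displacement by Pol beta. Compound and 10 nM enzyme sit 15 min at room temperature; 50 nM substrate starts the reaction, read immediately and at 10 min.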
POLK inh = blocks human DNA polymerase kappa activity; Q9UBT6; purified Pol kappa, fluorescent DNA synthesis assay, 10 min; Potency, µM (doses to about 107 µM), for the others: top-dose activity, negative = inhibition, hits mostly inhibitors; actives 0.53% (n = 400,000); AID 588579; further: potency means the concentration at half of the fitted maximal effect; on the % scale 0 is the no-effect control and ±100 the full control effect
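10 nM Pol kappa was preincubated with compounds for 15 min at room temperature. Reaction started with 50 nM (final) substrate. Fluorescence read kinetically at 0 and 10 min.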
Pol iota inh = inhibitors of human DNA polymerase iota; Q9UNA4; Pol iota fluorescent replication assay, 10 min; Potency, µM (titrated, usually from 115 µM), for the others: at the top dose activity, negative = inhibition, most hits filed as inhibitors; actives 1% (n = 390,000); AID 588590; further: potency means the concentration at half of the fitted maximal effect
Target sequence (Q9UNA4 whole entry, looked up): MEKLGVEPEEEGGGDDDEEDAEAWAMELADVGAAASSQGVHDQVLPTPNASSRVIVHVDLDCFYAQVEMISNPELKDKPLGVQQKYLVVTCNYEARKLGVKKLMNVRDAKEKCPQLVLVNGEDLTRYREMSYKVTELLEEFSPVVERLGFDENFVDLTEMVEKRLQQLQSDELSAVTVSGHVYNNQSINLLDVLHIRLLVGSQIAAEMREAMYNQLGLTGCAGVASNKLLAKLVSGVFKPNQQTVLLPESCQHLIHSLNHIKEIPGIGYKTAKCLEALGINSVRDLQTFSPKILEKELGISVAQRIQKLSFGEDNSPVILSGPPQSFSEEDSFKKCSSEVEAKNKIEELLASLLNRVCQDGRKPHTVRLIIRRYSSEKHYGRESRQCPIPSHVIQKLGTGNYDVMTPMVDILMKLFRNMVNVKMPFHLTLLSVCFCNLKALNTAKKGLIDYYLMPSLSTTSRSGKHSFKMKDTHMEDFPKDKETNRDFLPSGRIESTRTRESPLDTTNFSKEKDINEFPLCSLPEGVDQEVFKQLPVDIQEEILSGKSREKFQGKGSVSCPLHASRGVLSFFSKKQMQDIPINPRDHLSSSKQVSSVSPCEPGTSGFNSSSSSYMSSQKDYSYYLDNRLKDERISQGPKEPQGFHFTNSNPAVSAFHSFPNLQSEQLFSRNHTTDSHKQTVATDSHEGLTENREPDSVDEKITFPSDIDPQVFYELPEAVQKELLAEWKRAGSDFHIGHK
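Pol iota at 10 nM preincubated 15 min with compounds at room temperature; reaction started with fluorescent substrate, 50 nM final. Fluorescence read kinetically at 0 and 10 min; buffer-only wells as negative control.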
GALK inh confirm = galactokinase (human) inhibition, confirmation. Potency, µM (top dose mostly 115 µM), without a hit: at the highest dose activity, negative = inhibition, usual class: inhibitors. shares compounds with Pol eta inh-1. purified GALK, Kinase-Glo ATP depletion luminescence. actives 70% (n = 150)
GALK redox cs = generates H2O2 by redox cycling, flagging GALK artifacts | shares compounds with Pol eta inh-1 | Phenol red-HRP H2O2 redox cycling, absorbance 600 nm | Potency, µM (highest dose often 115 µM), for the others: at the highest dose activity change, negative = H2O2 signal, hits mostly inhibitors | actives 40% (n = 150) | AID 2035
HEK293 viability = counter-screen for GALK inhibitors: HEK293 cell cytotoxicity. shares compounds with Pol eta inh-1. HEK-293 viability, ATP luminescence (CellTiter-Glo), 24/48 h. Potency, µM (top dose mostly 46.1 µM), without a hit: at the highest dose activity change, negative = cytotoxicity, most hits filed as inhibitors. actives 10% (n = 170); further: potency means the concentration at half of the fitted maximal effect; on the % scale 0 is the no-effect control and ±100 the full control effect
Pol eta inh-2 = confirmation of human DNA polymerase eta inhibitors; shares compounds with Pol eta inh-1; Pol eta primer extension, TAMRA/BHQ fluorescence, 10 min; Potency, µM, usual class: inhibitors; actives 64% (n = 2,600); further: potency means the concentration at half of the fitted maximal effect
* hit, by the source's call; u = inconclusive; x = no result given; [ ] = another dose, or the depositor's remark. The list is not random: actives were taken first. Their share in the collection is about 2.4%. The call rests on the fitted dose curve; in most records, active means well fitted curve in the direction sought with a large enough effect; inconclusive means small, poorly fitted or top-dose-only effect, or another doubt; inactive means no such curve, though single readings can be large; an effect the other way counts as inactive or inconclusive.

SMILES | Pol eta inh-1 | L3MBTL1 inh | Pol beta inh | POLK inh | Pol iota inh | Pol eta inh-2 | others
O=C1NC(=O)N(c2ccccc2)C(=O)/C1=C/c1ccoc1 | 28.2µM* | u | u | u | 39.8µM* | 75.7*
CN1C(=O)C(=Cc2ccc(N3CCCCC3)o2)C(=O)N(C)C1=S | u | -25.5% | 11.2% | -9.9% | -5.8% | x
C=CCN1C(=O)/C(=C/c2cccs2)C(=O)NC1=S | u | u | 79.4µM* | -23.4% | u | u
CCOc1ccc(-n2c(-c3cccs3)nc3ccccc3c2=O)cc1 | -7.2% | -10.6% | 22.5% | -5.3% | u | x
N[C@@H](Cc1cc(I)c(O)c(I)c1)C(=O)O | 39.8µM* | 4.8% | 30.5% | 50.1µM* | 31.6µM* | 30.1*
C/C(=C/CCC(C)[C@H]1CC[C@@]2(C)C3=C(CC[C@]12C)[C@@]1(C)CCC(=O)C(C)(C)[C@@H]1CC3)C(=O)O (some centres not stated) | 79.4µM* | 1.7% | -18.2% | -16.8% | -26.1% | u
O=C1NC(=O)N(Cc2ccco2)C(=O)/C1=C\c1cccn1CCOc1ccc(Cl)cc1 | 14.1µM* | -17.5% | 28.2µM* | 28.2µM* | 12.6µM* | u
CN(CCc1ccc(Cl)c(Cl)c1)[C@@H]1CCCC[C@@H]1N1CCCC1 | x | x | x | 7.3%[19.4 µM] | x | x
O=c1[nH]c(=O)n([C@H]2C[C@H](O)[C@@H](CO)O2)cc1/C=C/Br | -2.5%[57.1 µM] | x | 12.2%[57.1 µM] | -1.3%[19.4 µM] | u | x
Cc1cc(/C=C2/C(=O)NC(=O)N(Cc3ccco3)C2=O)c(C)n1-c1ccccc1 | 35.5µM* | -28.2% | 17.8µM* | 70.8µM* | 2.24µM* | 75.7*
Cc1cc(/C=C2\C(=O)NC(=O)N(Cc3ccccc3)C2=O)c(C)n1C1CC1 | -23.4% | -5.0% | u | -12.3% | u | x
O=C1NC(=S)N(Cc2ccco2)C(=O)/C1=C\c1cccs1 | x | x | 1.12µM* | x | x | x | GALK inh confirm=u;GALK redox cs=2.4%;HEK293 viability=-2.0%
CCn1nc(-c2cccs2)nc2c(=O)n(C)c(=O)nc1-2 | 0.794µM* | u | 0.7% | -12.4% | -154.3% | x | GALK inh confirm=0.211µM*;GALK redox cs=0.266µM*;HEK293 viability=u
S=c1[nH]c2cc(Br)cnc2[nH]1 | 1.1% | -4.6% | -8.1% | -8.3% | 186.9% | x
Cc1ccccc1N1C(=O)NC(=O)/C(=C\c2ccc3c(c2)CCCN3Cc2ccccc2)C1=O | 20µM* | u | 25.1µM* | -29.5% | u | u
O=C(Oc1ccc(N2C(=O)C3C4CCC(C4)C3C2=O)cc1)c1ccco1 (configuration not stated) | -2.4% | x | 2.9% | -1.7% | 21.7% | x
CCN1C(=O)C(=C2C=C(C)N(Cc3ccco3)C(C)=C2)C(=O)N(CC)C1=S | -17.1% | 38.4% | 3.3% | -5.2% | 36.8% | x
Cn1cccc1/C=C1\C(=O)NC(=O)N(Cc2ccccc2Cl)C1=O | 28.2µM* | x | -27.0% | 31.6µM* | 20µM* | 67.5*

Source: PubChem
